Calls of active or inactive are those of the source. Rule for the calls: active = hit-call score of the fitted dose curve at least 0.9, where 1 is the maximum; inactive = score below 0.9.
What follows are compounds tested on growth arrest and DNA damage 45 (GADD45A), GADD45A (gene 1647) (assay: LTEA_HepaRG_GADD45A: Life Technologies and Expression Analysis (LTEA) Assay for growth arrest and DNA damage 45 (GADD45A) using HepaRG (AID 2283458)). Settings: mRNA level, 48 h; actives raise or lower the signal.
Description: LTEA_HepaRG is a cell based, multiplexed-readout assay that uses HepaRG, a human liver cell line, with measurements taken at 48 hours after chemical dosing on a 96-well plate.LTEA_HepaRG_GADD45A is one of 102 assay component(s) measured in the LTEA HepaRG cell culture assay. It is a marker of Oxidative Stress.Data from the assay component LTEA_HepaRG_GADD45A was analyzed into 1 endpoint. This assay endpoint, LTEA_HepaRG_GADD45A, was analyzed with bidirectional fitting relative to DMSO as the negative control and baseline of activity. Using a type of inducible reporter, measures of mRNA induction for gain or loss-of-signal activity can be used to understand regulation of transcription factor activity. To generalize the intended target to other relatable targets, this assay endpoint is annotated to the cell cycle intended target family, where the subfamily is Oxidative Stress.
A total of 1060 chemcials from the ToxCast library were tested in eight-point concentration-response experiments. Cell culture and cytotoxicity assays were conducted at Thermo Fisher Scientific's Custom Services facility (Madison, WI). A single lot of human HepaRG cells (Thermo Fisher Scientific, Frederick, MD) was used for the cell culture experiments. 96-well format collagen type I coated plates of human HepaRG cells were prepared using established methods. Briefly, cryopreserved HepaRG cells were thawed, plated at a density of approximately 100,000 cells/well in HepaRG Thaw, Plate, and General Purpose media (HPRG770, Thermo Fisher Scientific), and incubated for 48 hours. 0.5% DMSO was selected as vehicle control to balance the requisite need of DMSO in HepaRG cultures to maintain differentiation (for example, baseline metabolism, proportions of hepatocytes vs. cholangiocytes), while enabling further hepatic receptor pathway activation (for example, PXR and CAR) in response to chemical exposure. 48 hours after plating, the culture medium was replaced with HepaRG Serum-Free Incudtion Media. Cells were exposed to each test chemical in duplicate and maintained in CO2 incubators for another 48 hours. Chemical plates were thawed to room temperature and 200x concentrations of treatment groups were prepared. 8-point conentration-reponse curves were made with the highest exposure at 100 uM, followed by half-log dilutions, all in 0.5% DMSO. Each test plate contained variouse controls, induction positive controls (1mM phenobarbital), cytotoxicity positive controls ([…] aflatoxin B1), vehicle controls (0.5% DMSO), and total lysis controls (0.5% DMSO). Cell morphology images were taken using an Essen IncuCyte FLR automated microscope, with six 96-well plates imaged in about 24 minutes. Images were captured and exported and JPEG files. Spent culture media was transfered to black-well plates for the LDH assay, and remaining media was sorted at -80 C for later use. Cells were treated with RLT buffer and frozen until shipped for gene expression analysis. Total RNA was isolated from the cell suspension in 75 uL of Buffer RLT (Qiagen, Germantown, MD 20874) by Quintiles/Expression Analysis (Durham, NC) using a custom isolation procedure. Total RNA from each plate well was transferred to a preamplification plate. Fluidigm's 96.96 Dynamic ArrayTM (Fluidigm, Amsterdam, the Netherlands) technology was used for gene expression analyses by quantitative reverse transcription polymerase chain reaction (qRT-PCR, performed by Quintiles/Expression Analysis, Durham, NC)89. Standard TaqManTM Assays (Applied Biosystems/ThermoFisher Scientific, Foster City, CA) were used to assess the expression of 93 genes selected based on their selectivity and sensitivity to important hepatic receptors known to be modulated by environmental chemicals; importance in human hepatocyte functionality; and hepatotoxicity. […]

Row | Compound | outcome
1 | CC(C)O.CC(C)O.OCCN(CCO)CCO.OCCN(CCO)CCO.[Ti] | inactive
2 | CC(C)(C)c1ccccc1O | inactive
3 | Cc1cc(C)cc(C)c1 | inactive
4 | Clc1cccc(Cl)c1Cl | inactive
5 | N#Cc1cccnc1 | inactive
6 | Oc1cc(Cl)c(Cl)cc1Cl | inactive
7 | O=C(N[C@H]1CN2CCC1CC2)c1ccc2c(c1)OCCO2 | inactive
8 | Clc1cccc(Cl)c1 | inactive
9 | CN(C)C(=S)S | inactive
10 | Oc1c(Cl)cc(Cl)cc1Cl | inactive
11 | O=C(O)C1(c2ccc3c(c2)OC[C@H](Cc2ccc(-c4ccccc4)cc2)[C@H]3O)CCCC1 | inactive
12 | OCCN(CCO)CCO | inactive
13 | COc1ccccc1N | inactive
14 | CCCCCCCCCCCCc1cccc(S(=O)(=O)O)c1 | inactive

Reference: PubChem BioAssay (EPA / NIEHS)
